According to PubChem BioAssay:
Calls of active or inactive are those of the source.

Tests used:
[1] = test system: Wnt5a (protein binding on small-molecule microarray); assay: small molecules binding Wnt5a protein – biophysical, small-molecule microarray, 635/667 nm fluorescence, primary screen (AID 1142); conditions: 635 nm fluorescence, higher = more signal;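 note: fluorescence read at 667 nm with signal to noise per printed feature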
[2] = ATP-based viability of Huh7 replicon cells – cell-based, CellTiter-Glo luminescence, basal, 48 h, cytotoxicity control for HCV replication inhibitor project, primary screen (AID 1143); conditions: higher = more signal, called active from +8 up or from −8 down;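 note: Huh7 hepatoma cells carrying a hepatitis C replication reporter with no stimulus; test concentration not given here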
[3] = basal CRE-LacZ reporter activity in PC12 – cell-based, unstimulated, primary screen (AID 1145); conditions: no forskolin, luminescence, 4.5 h, higher = more signal, called active from +8 up or from −8 down
[4] = forskolin-driven CRE-LacZ activity in PC12 – cell-based, CRE-LacZ reporter, forskolin-stimulated, primary screen (AID 1146); conditions: luminescence, 4.5 h, higher = more signal, called active from +8 up or from −8 down;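 note: PC12 cells with 6xCRE LacZ reporter stimulated by forskolin 10 µM; beta-galactosidase reporter signal reflecting CREB driven transcription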
[5] = molecular target: Streptavidin (Streptomyces avidinii) (UniProt P22629); assay: compounds binding control protein streptavidin – biophysical, small-molecule microarray, 635/667 nm fluorescence, artefact control for SMM compound annotation, primary screen (AID 1147); conditions: higher = more signal;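 note: signal reflects streptavidin binding to arrayed compounds as a control protein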
Streptavidin (Streptomyces avidinii), sequence (P22629 whole entry, looked up): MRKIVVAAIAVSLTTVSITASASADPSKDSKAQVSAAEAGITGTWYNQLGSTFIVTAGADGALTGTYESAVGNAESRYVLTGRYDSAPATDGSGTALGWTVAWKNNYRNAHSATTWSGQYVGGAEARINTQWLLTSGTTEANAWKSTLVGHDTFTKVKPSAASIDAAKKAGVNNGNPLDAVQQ

[6] = probe aInhba binding on compound microarray – biochemical, small-molecule microarray, 635/667 nm fluorescence, primary screen (AID 1148); conditions: higher = more signal;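 note: score merges 667nm spot fluorescence with signal-to-noise for antibody binding to printed compounds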
Torsin-1A (Homo sapiens) [7] = molecular target: Torsin-1A (Homo sapiens) (UniProt O14656); assay: TOR1A wild-type binding on microarray – cell lysate, small-molecule microarray, lysate, 635/667 nm, primary screen (AID 1149); conditions: COS7 hTOR1A-WT lysate, 635 nm fluorescence, higher = more signal
Torsin-1A (Homo sapiens), sequence (O14656 whole entry, looked up): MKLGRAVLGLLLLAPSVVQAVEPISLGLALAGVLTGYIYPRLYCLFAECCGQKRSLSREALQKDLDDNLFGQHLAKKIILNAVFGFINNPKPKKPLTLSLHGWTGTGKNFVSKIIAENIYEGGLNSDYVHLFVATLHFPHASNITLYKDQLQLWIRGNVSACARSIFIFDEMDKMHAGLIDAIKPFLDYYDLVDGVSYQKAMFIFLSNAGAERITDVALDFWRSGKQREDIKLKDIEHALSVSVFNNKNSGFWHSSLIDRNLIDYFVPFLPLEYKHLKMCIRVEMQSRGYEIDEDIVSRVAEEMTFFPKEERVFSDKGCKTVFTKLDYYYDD

Torsin-1A (Homo sapiens) [8] = molecular target: Torsin-1A (Homo sapiens) (UniProt O14656); assay: torsin A mutant lysate binding on microarrays – cell lysate, small-molecule microarray, COS7 lysate, 635/667 nm fluorescence, primary screen (AID 1150); conditions: COS7 hTOR1A mutant lysate, 635 nm fluorescence, higher = more signal;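 note: score pools 667 nm emission and signal to noise measuring lysate protein binding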
[9] = test system: Sonic hedgehog protein (Shh); assay: Sonic hedgehog microarray binding compounds – biochemical, small-molecule microarray, 635/667 nm fluorescence, primary screen (AID 1151); conditions: 635 nm fluorescence, higher = more signal;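 note: Shh protein binding to compounds spotted on small-molecule microarray slides; score combines spot fluorescence intensity with signal-to-noise across triplicate slides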
[10] = optical density shifts of acrAB sulA E. coli – strain DRC41, OD650, 48 h, E. coli filamentation inducer project, primary screen (AID 1152); conditions: higher = more signal, called active from +8 up or from −8 down;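 note: E. coli MC1000 strain DRC41 lacking acrAB efflux pump and sulA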
[11] = probe aLefty1 binding on compound microarray – biochemical, small-molecule microarray, 635/667 nm fluorescence, primary screen (AID 1153); conditions: higher = more signal;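 note: score merges spot fluorescence with signal-to-noise ratio from the scanned slide images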
[12] = plasmodial surface anion channel blockers, osmotic lysis – cell-based, P. falciparum Indochina, OD700, 1 h, primary screen (AID 1154); conditions: P. falciparum Indochina infected RBC osmotic lysis, higher = more signal, called active from +8 up or from −8 down
[13] = plasmodial surface anion channel blockers, osmotic lysis – cell-based, P. falciparum Indochina, OD700, 2 h, primary screen (AID 1155);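 note: lysis reports solute entry through the parasite surface anion channel PSAC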; conditions: P. falciparum Indochina infected erythrocytes, higher = more signal, called active from +8 up or from −8 down
[14] = changes in parasitized red cell lysis, either direction – P. falciparum Indochina, OD700, 3 h, PSAC antagonist project, primary screen (AID 1156); conditions: P. falciparum-infected erythrocytes, osmotic lysis, higher = more signal, called active from +8 up or from −8 down
[15] = plasmodial surface anion channel blockers, osmotic lysis – cell-based, P. falciparum Indochina, OD700, 18 h, primary screen (AID 1157); conditions: P. falciparum Indochina infected erythrocytes, osmotic lysis OD700, 18 h; higher = more signal, called active from +8 up or from −8 down
[16] = S6 kinase pathway phospho-S6 level changes – cell-based, A549, cytoblot, luminescence, serum-stimulated, primary screen (AID 1158); conditions: 5 h, higher = more signal;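 note: serum-stimulated A549 lung adenocarcinoma cells; signal is phosphorylated S6 detected by cytoblot immunostaining with HRP secondary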
[17] = molecular target: NADPH oxidase 2 (Homo sapiens) (UniProt P04839); assay: compounds shifting NOX2 Amplex Red fluorescence – cell-based, HEK293-NOX2, PMA-stimulated, NOX inhibitor project, primary screen (AID 1159); conditions: 45 min, higher = more signal, called active from +8 up or from −8 down; note: test concentration not given here
NADPH oxidase 2 (Homo sapiens), sequence (P04839 whole entry, looked up): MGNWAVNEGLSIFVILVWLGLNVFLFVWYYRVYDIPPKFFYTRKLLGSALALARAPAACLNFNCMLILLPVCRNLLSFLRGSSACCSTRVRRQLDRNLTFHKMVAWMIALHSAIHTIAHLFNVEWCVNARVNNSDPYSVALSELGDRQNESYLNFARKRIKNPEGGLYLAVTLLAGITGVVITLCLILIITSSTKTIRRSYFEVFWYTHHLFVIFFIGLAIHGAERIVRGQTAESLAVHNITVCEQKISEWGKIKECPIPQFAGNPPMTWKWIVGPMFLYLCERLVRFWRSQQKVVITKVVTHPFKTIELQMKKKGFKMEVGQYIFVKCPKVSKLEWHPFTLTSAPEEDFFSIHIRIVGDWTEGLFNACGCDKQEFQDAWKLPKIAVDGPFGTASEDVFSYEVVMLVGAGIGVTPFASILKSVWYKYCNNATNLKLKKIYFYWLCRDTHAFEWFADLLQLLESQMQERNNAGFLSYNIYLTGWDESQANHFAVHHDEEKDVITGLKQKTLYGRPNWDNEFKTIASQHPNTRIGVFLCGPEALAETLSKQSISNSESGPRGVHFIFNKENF

[18] = molecular target: NADPH oxidase 4 (Homo sapiens) (UniProt Q9NPH5); assay: compounds shifting NOX4 Amplex Red fluorescence – cell-based, HEK293-NOX4, tetracycline-induced, NOX inhibitor project, primary screen (AID 1160); conditions: HEK293-NOX4, Amplex Red H2O2 fluorescence, 45 min; higher = more signal, called active from +8 up or from −8 down
NADPH oxidase 4 (Homo sapiens), sequence (Q9NPH5 whole entry, looked up): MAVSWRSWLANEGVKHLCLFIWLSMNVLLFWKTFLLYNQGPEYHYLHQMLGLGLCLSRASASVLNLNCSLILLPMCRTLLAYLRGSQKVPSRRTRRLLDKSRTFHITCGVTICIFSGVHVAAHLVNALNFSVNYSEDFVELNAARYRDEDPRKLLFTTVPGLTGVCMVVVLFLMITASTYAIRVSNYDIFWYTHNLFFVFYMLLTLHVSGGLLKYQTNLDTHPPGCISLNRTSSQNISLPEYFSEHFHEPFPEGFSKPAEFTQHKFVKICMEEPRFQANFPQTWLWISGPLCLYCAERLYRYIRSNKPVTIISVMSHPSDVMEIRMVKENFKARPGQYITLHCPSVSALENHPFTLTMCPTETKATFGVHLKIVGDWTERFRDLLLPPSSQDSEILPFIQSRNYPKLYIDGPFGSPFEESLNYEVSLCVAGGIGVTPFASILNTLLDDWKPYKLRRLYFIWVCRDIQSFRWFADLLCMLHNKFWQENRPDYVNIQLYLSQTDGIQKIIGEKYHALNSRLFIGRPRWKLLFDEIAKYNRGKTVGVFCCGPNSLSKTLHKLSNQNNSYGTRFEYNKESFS

[19] = molecular target: NADPH oxidase 5 (Homo sapiens) (UniProt Q96PH1); assay: compounds shifting NOX5 Amplex Red fluorescence – cell-based, HEK293-NOX5, NOX inhibitor project, primary screen (AID 1161); conditions: HEK293-NOX5, ionomycin, 45 min, higher = more signal
NADPH oxidase 5 (Homo sapiens), sequence (Q96PH1 whole entry, looked up): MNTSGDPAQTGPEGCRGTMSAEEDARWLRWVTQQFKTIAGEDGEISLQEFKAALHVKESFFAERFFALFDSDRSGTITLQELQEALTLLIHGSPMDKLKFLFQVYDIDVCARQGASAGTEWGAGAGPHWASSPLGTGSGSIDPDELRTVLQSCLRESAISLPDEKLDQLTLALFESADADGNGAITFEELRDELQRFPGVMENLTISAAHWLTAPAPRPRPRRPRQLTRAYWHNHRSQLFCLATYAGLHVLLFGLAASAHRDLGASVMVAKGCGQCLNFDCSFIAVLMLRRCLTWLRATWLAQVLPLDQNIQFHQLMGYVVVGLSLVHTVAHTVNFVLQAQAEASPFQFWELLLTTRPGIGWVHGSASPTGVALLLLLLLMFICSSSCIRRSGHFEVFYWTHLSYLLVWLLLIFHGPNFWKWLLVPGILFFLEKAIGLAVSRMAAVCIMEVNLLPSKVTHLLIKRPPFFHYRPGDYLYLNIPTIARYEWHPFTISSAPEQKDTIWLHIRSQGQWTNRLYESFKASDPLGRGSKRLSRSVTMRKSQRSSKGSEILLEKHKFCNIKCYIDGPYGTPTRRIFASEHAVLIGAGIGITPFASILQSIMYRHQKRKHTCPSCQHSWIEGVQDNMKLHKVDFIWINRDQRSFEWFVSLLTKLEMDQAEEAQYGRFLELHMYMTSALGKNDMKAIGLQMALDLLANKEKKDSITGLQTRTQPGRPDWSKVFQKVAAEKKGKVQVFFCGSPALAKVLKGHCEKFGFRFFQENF

[20] = compound effects on lung adenocarcinoma cell viability – A549, calcein-AM fluorescence, 48 h, basal, profiling panel (AID 1162); conditions: higher = more signal; note: test concentration not given here

| SMILES | composite z-score [1] | z-score [2] | z-score [3] | z-score [4] | composite z-score [5] | composite z-score [6] | composite z-score (Torsin-1A (Homo sapiens) [7]) | composite z-score (Torsin-1A (Homo sapiens) [8]) | composite z-score [9] | z-score [10] | composite z-score [11] | z-score [12] | z-score [13] | z-score [14] | z-score [15] | z-score [16] | z-score [17] | z-score [18] | z-score [19] | z-score [20] |
| --- | --- | --- | --- | --- | --- | --- | --- | --- | --- | --- | --- | --- | --- | --- | --- | --- | --- | --- | --- | --- |
| C#CCN1C(C(=O)OCC)OC[C@H]1c1ccccc1 (stereo not given in full) | 0.0718 | -2.25 (inactive) | 1.12 (inactive) | -0.678 (inactive) | -0.0517 | 0.195 | 3.34 | 3.27 | 0.789 | 2.39 (inactive) | -0.0061 | 0.0429 (inactive) | -1.18 (inactive) | 0.696 (inactive) | -2.37 (inactive) | 1.01 | 0.413 (inactive) | 0.918 (inactive) | -0.727 | 0.208 |
| COC(=O)C(CC#Cc1ccc2c(c1)[C@]1(C(=O)N2)[C@H](c2ccccc2OCCO)N2[C@H](c3ccccc3)[C@H](c3ccccc3)OC(=O)[C@H]2[C@@H]1C(=O)N1CCCCCCC1)C(=O)OC | 2.33 | -2.45 (inactive) | 0.212 (inactive) | -0.706 (inactive) | 3.71 | 2.15 | 2.87 | 3.23 | 1.32 | 1.02 (inactive) | 2.82 | 0.867 (inactive) | 0.71 (inactive) | 0.776 (inactive) | 0.51 (inactive) | 0.67 | 0.797 (inactive) | 0.68 (inactive) | 2.04 | 0.447 |
| COCCOC(=O)N1C(=O)[C@@]2(c3cc(C#CCNC(N)=O)ccc31)[C@H](c1ccccc1OCCO)N1[C@H](c3ccccc3)[C@H](c3ccccc3)OC(=O)[C@H]1[C@@H]2C(=O)Nc1nc2ccccc2s1 | 0.141 | -0.949 (inactive) | 0.0653 (inactive) | 0.178 (inactive) | 0.789 | 0.061 | 0.196 | 0.287 | 0.312 | 2.56 (inactive) | 0.0943 | 2.23 (inactive) | -0.226 (inactive) | 0.653 (inactive) | -0.809 (inactive) | 1.87 | 1.85 (inactive) | 1.5 (inactive) | 1.25 | 0.323 |
| COCCCN1C(=O)[C@@]2(Cc3ccccc31)c1ccccc1C(=O)N(Cc1ccccc1Cl)[C@H]2c1ccc(CO)cc1 | 0 | -1.33 (inactive) | -0.179 (inactive) | -0.415 (inactive) | -0.733 | -0.108 | -0.471 | 0.0439 | 0.0161 | 3.46 (inactive) | 0.0053 | 0.399 (inactive) | -0.277 (inactive) | -0.992 (inactive) | -0.85 (inactive) | 1.34 | -2.48 (inactive) | 0.163 (inactive) | 1.65 | 1.54 |
| C=C(COC)/C(=C/C[C@H](OC(C)=O)c1cccc(OCCO)c1)c1cc(C(=O)OC)ccc1OC | 0.44 | -8.11 (active) | 11.5 (active) | -0.4 (inactive) | -0.356 | -0.018 | 1.34 | 1.22 | 1.72 | 1.59 (inactive) | -0.101 | 10.1 (active) | 1.78 (inactive) | -2.63 (inactive) | -0.0354 (inactive) | 1.44 | -1.94 (inactive) | 0.00567 (inactive) | -3.06 | -0.344 |
| COc1ccc([Si](C)(C)[C@@H]2[C@@H](CC(=O)N3CCC[C@H]3CO)O[C@]3(C(=O)N(Cc4ccc(N5CCC5=O)cc4)c4ccccc43)[C@H]2C)cc1 | 0.0507 | -1.8 (inactive) | 0.861 (inactive) | -1.19 (inactive) | 0.761 | 0.027 | 0.572 | 0.409 | 1.55 | 0.436 (inactive) | 0.156 | 7.47 (inactive) | 1.49 (inactive) | -0.836 (inactive) | 0.77 (inactive) | 0.127 | 2.99 (inactive) | 1.58 (inactive) | 4.86 | -0.639 |
| COCCOC(=O)N1C(=O)[C@@]2(c3cc(C#CCNC(N)=O)ccc31)[C@H](C(=O)NC[C@H](O)c1ccccc1)[C@H]1C(=O)O[C@H](c3ccccc3)[C@H](c3ccccc3)N1[C@@H]2c1ccc(O)cc1 | 0.226 | -1.19 (inactive) | -1.02 (inactive) | -0.899 (inactive) | 0.0489 | -0.128 | 0.397 | 0.393 | 0.746 | 2.05 (inactive) | -0.196 | 0.532 (inactive) | -1.33 (inactive) | 0.527 (inactive) | -1.55 (inactive) | 1.57 | 1.46 (inactive) | 0.692 (inactive) | 0.776 | 0.834 |
| O=C(NCC(F)(F)F)[C@@H]1c2ccccc2C(=O)N(C2Cc3ccccc3C2)[C@H]1c1ccc(CO)cc1 | -0.034 | -1.11 (inactive) | -0.295 (inactive) | -1.15 (inactive) | -1.25 | 0.106 | -0.0578 | 0.224 | -0.875 | 2.43 (inactive) | 0.0588 | 3.55 (inactive) | -0.483 (inactive) | 1.8 (inactive) | -0.683 (inactive) | 1.14 | 0.207 (inactive) | 1.23 (inactive) | -1.23 | 2.25 |
